Bioassay records (PubChem BioAssay)
An excerpt weighted towards active compounds, which were near 2.4% of everything screened.
POLK inh – inhibitors of human DNA polymerase kappa; Q9UBT6; purified Pol kappa, fluorescent DNA synthesis assay, 10 min; Potency, µM (series often up to 107 µM), without a hit: at the highest dose activity, negative = inhibition, actives largely listed as inhibitors; 400,000 tested, 0.53% active; also: % is scaled to controls: 0 for no effect and ±100 for the full control effect
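Kinetic fluorescence readout at 0 and 10 min followed reaction start with substrate at 50 nM final. Beforehand, enzyme (10 nM Pol kappa) stood 15 min with compound at room temperature; buffer-only wells were negative controls.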
WRN inhibitor – WRN helicase (human) inhibition; Q14191; WRN helicase unwinding, fluorescent forked duplex, kinetic; Potency, µM (highest dose often 114 µM), inactives show top-dose activity change, negative = inhibition, usual class: inhibitors; 360,000 tested, 0.46% active; AID 651768; also: % is scaled to controls: 0 for no effect and ±100 for the full control effect; nearly all actives have a fitted effect of over 55% in size
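WRN at 20 nM final was preincubated with compound for 15 min at room temperature; reaction started with 100 nM forked duplex oligonucleotide carrying fluorophore and quencher plus 2 mM ATP (final). Unwinding followed kinetically by red fluorescence (ex 525/em 598 nm).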
FEN1 inhibitor – blocks human flap endonuclease 1. P39748. Potency, µM (top dose mostly 114 µM), without a hit: at the highest dose activity change, negative = inhibition, most hits filed as inhibitors. Recombinant FEN1 flap cleavage, fluorescence, 15 min. 390,000 tested, 0.35% active; also: % is scaled to controls: 0 for no effect and ±100 for the full control effect; nearly all actives have a fitted effect of over 65% in size
Target sequence (P39748 whole entry, looked up): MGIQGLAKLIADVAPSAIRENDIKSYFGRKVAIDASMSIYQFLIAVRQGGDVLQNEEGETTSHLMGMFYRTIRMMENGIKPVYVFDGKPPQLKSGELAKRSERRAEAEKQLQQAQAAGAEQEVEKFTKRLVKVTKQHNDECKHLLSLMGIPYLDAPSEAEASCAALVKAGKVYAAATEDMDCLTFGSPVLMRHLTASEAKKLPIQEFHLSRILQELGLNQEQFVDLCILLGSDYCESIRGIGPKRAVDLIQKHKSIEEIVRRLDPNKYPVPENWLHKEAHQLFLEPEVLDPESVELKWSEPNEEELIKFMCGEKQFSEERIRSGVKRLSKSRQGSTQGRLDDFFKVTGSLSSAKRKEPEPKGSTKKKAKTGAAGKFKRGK
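Nuclease activity of 10 nM FEN1 was measured after 15 min of room-temperature exposure to titrated compounds, by adding 50 nM flap substrate and reading plates at 0 and 15 min.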
Pol iota inh – inhibitors of human DNA polymerase iota. Potency, µM (doses to about 115 µM), inactives show top-dose activity, negative = inhibition, usual class: inhibitors. 390,000 tested, 1% active. AID 588590. Pol iota fluorescent replication assay, 10 min
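Fluorescent replication assay read twice, at 0 min and 10 min after adding 50 nM (final) substrate. Enzyme (10 nM) and compounds were first incubated 15 min at room temperature; enzyme-free buffer wells were negative controls.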
POLB inh – DNA polymerase beta (human) inhibition; 340,000 tested, 1.3% active; Pol beta primer extension/strand displacement, fluorescence kinetic; P06746; Potency, µM (doses to about 114 µM), without a hit: top-dose activity change, negative = inhibition, most hits filed as inhibitors; also: % is scaled to controls: 0 for no effect and ±100 for the full control effect
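Human Pol beta at 10 nM; strand-displacement substrate 50 nM final. Compound exposure 15 min at room temperature before start, reaction 10 min at room temperature.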
Pol eta inh – blocks human DNA polymerase eta activity. recombinant Pol eta, fluorescent DNA replication assay. Potency, µM (titrated, usually from 114 µM), without a hit: at the highest dose activity change, negative = inhibition, usual class: inhibitors. 390,000 tested, 1.2% active; also: % is scaled to controls: 0 for no effect and ±100 for the full control effect
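Fluorescent replication assay: 50 nM final substrate added after a 15 min room-temperature compound preincubation with 10 nM enzyme. Signal taken at 0 min and again at 10 min.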
The depositor's hits bear a star; ? = inconclusive; nt = no result given; ! = not active in a repeat; [ ] = remark or other dose. Calls follow the shape of the dose curve; as a rule, active = well fitted curve in the direction sought with a large enough effect; inconclusive = small, poorly fitted or top-dose-only effect, or another doubt; inactive = no such curve, though single readings can be large; an effect the other way counts as inactive or inconclusive. Potency is read from the fitted curve at half-maximal effect.

SMILES | POLK inh | WRN inhibitor | FEN1 inhibitor | Pol iota inh | POLB inh | Pol eta inh
Oc1ccc(Br)cc1/C=N/n1c(-c2ccccc2)n[nH]c1=S | -24% | -8% | -7% | ? | 6% | -7%
COC(=O)/C=C\C(C#N)(C#N)N=Cc1ccc(OC)cc1 | -17% | 56µM* | -3% | 11% | nt | -5%
C=CCNC(=O)c1ccccc1NC(=O)Nc1ccccc1 | -8% | -6% | -8% | 89µM* | -3% | -10%
CCC(CC)=NNc1ccc([N+](=O)[O-])cc1[N+](=O)[O-] | -14% | -3% | 16% | 10% | 70% | 0%
COc1ccccc1N(C(=O)CCl)c1cn(C(C)=O)c2ccccc12 | -11% | -3% | 8% | -10% | -8% | 45µM*
COc1ccc(C(=O)OCC(=O)Nc2sccc2C(N)=O)cc1OC | 4% | -8% | -1% | -9% | 20% | -15%
O=C1NCCCC1C(=O)N/N=C/c1cccc([N+](=O)[O-])c1 (centres undefined) | -19% | 1% | 2% | 67% | 1% | 6%
O=C(COC(=O)c1n[nH]c2ccccc12)Nc1ccc([N+](=O)[O-])cc1 | 5% | -8% | -5% | -2% | 3% | -19%
CC1CCCCN1Cc1c(O)ccc2c(=O)c(-c3ccccc3Cl)c(C(F)(F)F)oc12 (centres undefined) | -15% | nt | -1% | 8% | -3% | -16%
Cc1cc(-c2csc(N)n2)c(C)n1Cc1ccco1 | 10µM* | -10% | ? | ? | -1% | 1%
COc1cc(/C=C2/CCCC(C(=O)C(F)(F)F)=C2O)ccc1O | -14% | ? | -1% | 63% | 0% | -18%
O=C(CCCCCn1c(=S)[nH]c2cc3c(cc2c1=O)OCO3)N1CCN(C(=O)c2ccco2)CC1 | -30% | ? | -5% | 28µM* | ? | ?
CCOC(=O)c1c(NC(=O)CSc2nnc(-c3ccccc3C)n2C)sc(C(C)=O)c1C | ? | ? | ? | 15% | 18% | 35µM*
COc1ccc(C2C=C(c3ccccc3)Nc3nc(NS(=O)(=O)c4ccccc4)nn32)cc1 (centres undefined) | -10% | nt | -14% | 18% | 12% | 89µM*
O=C1CN(S(=O)(=O)c2cc(Br)ccc2Br)CCN1 | 8% | 6% | -2% | 10% | nt | -11%
COc1ccc(OC)c(NC(=O)Cn2c(CCC(=O)O)ccc2-c2ccc(C)cc2)c1 | 2% | -9% | 8% | 25% | -8% | -10%
Cc1cccc(NC2=C/C(=N/S(=O)(=O)c3cccs3)c3ccccc3C2=O)c1 | -17% | -16% | -19% | -8% | 0% | -10%
O=C1/C(=C/c2ccccc2Cl)SC(=S)N1CCC(=O)N1CCCCC1CCO (centres undefined) | ? | -6%[11.6 µM] | -27% | 25µM* | 1% | -12%
C(=NN=C(NN=Cc1cccs1)NN=Cc1cccs1)c1cccs1 | -3% | -4% | ? | 79µM* | nt | -6%
CCOC(=O)[C@H](CCc1ccccc1)N[C@H]1CS[C@H](c2cccs2)CN(CC(=O)O)C1=O | 7%[19.4 µM] | nt | nt | nt | nt | nt
O=C(COc1cccc(-n2cnnn2)c1)Nc1ccc([N+](=O)[O-])cc1 | -16% | -6% | -10% | 19% | -2% | -10%
O=C(NCc1ccc(F)cc1)NC(=O)c1ccc(Cl)cc1 | -3% | 3% | -13% | -1% | 24% | -6%
O=C(CSc1ccccc1)Nc1ccc(-c2nc3ccccc3[nH]2)cc1 | ? | -32% | -5% | ? | 7.1µM* | ?
Cc1ccccc1NC(=O)Cn1c(=O)n(CCC(=O)NCc2ccc3c(c2)OCO3)c(=O)c2sccc21 | -17% | nt | 18% | 6% | 50µM* | -16%
COc1cc2c(NC3CCN(C(C)C)CC3)nc(N3CCCN(C)CC3)nc2cc1OCCOCCN1CCCC1 | ? | nt | 20µM* | ? | nt | nt
Cc1cnc(C=NNC(N)=S)c2cccc(N)c12 | ? | ? | ? | 2.2µM* | nt | 5µM*
